HepG2 tox: counter-screen for TGF-b inhibitors: cytotoxicity in HepG2 cells; HepG2 CAGA-GFP viability, ATP luminescence, 18 h; hit rate 0.76% among 410,000; Potency, µM (highest dose often 46.1 µM), usual class: cytotoxic
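HepG2 CAGA-GFP cells (1000/well, DMEM with 1% FBS) received compound, then TGF-beta at 500 pg/mL final, and were incubated 18 hours at 37 degrees C. Viability was read by CellTiter-Glo luminescence. Media-only wells were set as complete cell-killing and DMSO as no toxicity.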
DT40 TDP1 no CPT: qHTS for Inhibitors of human tyrosyl-DNA phosphodiesterase 1 (TDP1): qHTS in cells in absence of CPT | Potency, µM (highest dose often 46.2 µM), hits mostly inhibitors | hit rate 15% among 420,000 | DT40 Tdp1-/- hTDP1 cells, no CPT, ATP luminescence, 48 h | AID 686978, 2013; further: nearly all actives have a fitted effect of over 55% in size
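Compound effects on proliferation are scored in DT40 Tdp1-/-;hTDP1 cells in the absence of CPT. ATP levels (CellTiter-Glo luminescence) are recorded after a ≥48 hr, 37 °C incubation.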
TGFb SMAD3 inh: inhibitors of TGF-b signaling | HepG2 CAGA-GFP TGF-b/SMAD3 reporter, GFP fluorescence, 18 h; TGF-beta stimulated, 500 pg/mL final | Potency, µM (top dose mostly 46.1 µM), hits mostly inhibitors | hit rate 1.2% among 410,000 | AID 588855; further: nearly all actives have a fitted effect of over 65% in size
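Read-out: total well GFP (ex488/em500-530) summed from mean per-cell fluorescence. Cells: HEPG2 CAGA-GFP, 1% FBS DMEM, 18 h at 37 degrees C with 500 pg/mL final TGF-beta. Unstimulated wells served as the full-inhibition control; stimulated DMSO wells = 0%.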
HT1080 IDH1KD tx: kills HT-1080 cells with IDH1 knockdown. Potency, µM (top dose mostly 46.1 µM), most hits filed as cytotoxic. HT-1080 IDH1 knockdown viability, ATP luminescence, 48 h. hit rate 2% among 360,000
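% activity derives from luminescence (CellTiter-Glo), normalised to DMSO and no-cell wells. HT-1080-IDH1KD cells, 750/well, had 48 h compound exposure at 37 °C.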
HT1080-NT tox: kills 2HG-producing HT-1080-NT fibrosarcoma cells. Potency, µM (highest dose often 46.1 µM), actives largely listed as cytotoxic. hit rate 1.6% among 360,000. HT-1080-NT fibrosarcoma viability, CellTiter-Glo ATP luminescence, 48 h. AID 686970;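 further: NT is the 2HG producing partner of a matched IDH1 knockdown line; nearly all actives have a fitted effect of over 55% in size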
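Fibrosarcoma NT cells, 750 per well in 5% FBS RPMI, were exposed to compound for 48 hours. Viability: CellTiter-Glo luminescence.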
DT40 TDP1 CPT: DT40-hTDP1 cell growth loss with CPT; chicken DT40 Tdp1-/-;hTDP1 cells + 20 nM CPT, ATP luminescence, 48 h; Potency, µM (highest dose often 46.2 µM), actives largely listed as inhibitors; hit rate 12% among 420,000; AID 686979; further: nearly all actives have a fitted effect of over 55% in size
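Cell growth measured by CellTiter-Glo luminescence after a minimum 48 h, 37 C compound exposure with 20 nM CPT in Tdp1-knockout DT40 cells stably expressing hTDP1, seeded 400/well; qHTS titration format.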
Hits are given with their value; - = inactive; ? = inconclusive; . = no result shown; [ ] = another dose, or the depositor's remark. In the library only some 17% were active in any assay of this set; here they are far more common. The call rests on the fitted dose curve; in most records, active means well fitted curve in the direction sought with a large enough effect; inconclusive means small, poorly fitted or top-dose-only effect, or another doubt; inactive means no such curve, though single readings can be large; an effect the other way counts as inactive or inconclusive.

SMILES	HepG2 tox	DT40 TDP1 no CPT	TGFb SMAD3 inh	HT1080 IDH1KD tx	HT1080-NT tox	DT40 TDP1 CPT
COc1cc(O)c(CCC(=O)c2ccc(OC)c(OC)c2)c(OC)c1	-	?	-	-	-	21µM
O=S(=O)(c1cccc(NC(=S)N2CCN(c3cccc(Cl)c3)CC2)c1)C(F)F	-	?	-	23.1µM	20.6µM	?
CCCCN(C(=O)C1CCCC1)c1c(N)n(CCC)c(=O)[nH]c1=O	-	-	-	-	-	-
COc1cccc(C(NC(=O)C2CCN(CCCOc3ccccc3)CC2)c2ccccn2)c1 (stereo not drawn)	-	-	-	-	-	?
CCc1ccc(S(=O)(=O)N2CCN(C(=O)C3CCN(C(C)=O)CC3)CC2)cc1	-	-	-	-	-	-
O=C(N/N=C/c1ccccn1)c1cccc(S(=O)(=O)Nc2ccccc2Cl)c1	-	16.4µM	-	?	-	16.4µM
CCCCNC(=O)COC(=O)CNC(=O)c1cc(Cl)cc([N+](=O)[O-])c1	-	-	-	-	-	-
COc1ccccc1CNS(=O)(=O)c1ccc2c(c1)NC(=O)C(C)S2 (stereo not drawn)	-	-	?	-	-	-
CCOc1ccccc1CNC(=O)CCCn1ccc2cc(S(=O)(=O)N3CCCC3)ccc21	-	21µM	?	-	-	23µM
CC(=O)c1c(NC(=O)c2ccccc2)[nH]c(-c2ccccc2)nc1=S	-	23µM	-	-	-	?
CCc1cccc(C)c1Nc1c(-c2ccccc2)nc2sccn12	-	18µM	?	.	.	?
COc1cccc(N2CCN(C(=O)c3nn(C)c4c3CSc3ccc(C)cc3-4)CC2)c1	-	?	?	.	.	?
CNc1nc(NCc2ccco2)c2ccccc2n1	-	16µM	2.8µM	.	.	10µM
Cc1ccc(Cc2c(-c3ccc(Cl)cc3)nc3c(Cl)cc(C(F)(F)F)cn23)cc1	-	18.4µM	?	-	-	?
CSc1ccc(CN(C)CC(=O)Nc2ccc(C)cc2Br)cc1	-	?	-	-	-	?
COc1ccc(C(=O)CC(=O)c2ccccc2O)cc1OC	-	?	-	-	-	?
O=C(CCN1CCN(c2ccccc2)CC1)c1ccc(Cl)cc1	-	6.5µM	?	-	-	5.2µM
CC(C)Oc1ccc(CNC(=O)CCC(=O)N2CC(C)Sc3ccccc32)cc1 (stereo not drawn)	-	?	-	-	-	16µM
COc1ccc(C(=O)N(Cc2ccco2)C(C(=O)NC2CCCC2)c2ccc(O)cc2)cc1OC (stereo not drawn)	-	?	-	?	?	?
COc1cc(/C=N/NC(=O)c2cccnc2)ccc1OC(=O)c1ccc([N+](=O)[O-])cc1	-	-	-	-	-	-
CC1(C)OC(=O)C(=NNc2ccc(Cl)cc2)C(=O)O1	-	-	?	-	-	?
CC(C)(CNC(=O)/C=C/c1ccc(F)cc1)CNC(=O)/C=C/c1ccc(F)cc1	-	?	-	?	?	?
O=C(Nc1ccc2nc(N3CCOCC3)sc2c1)c1cc2ccccc2o1	-	?	-	-	-	23µM
CCC(=O)Nc1ccc(C(=O)NNC(=O)C2CCCCC2)cc1	-	-	-	-	-	-
Cc1cccc(CSc2ncc(Cl)c(C(=O)Nc3nnc(C)s3)n2)c1	-	-	-	.	.	-
SMILES	HepG2 tox	DT40 TDP1 no CPT	TGFb SMAD3 inh	HT1080 IDH1KD tx	HT1080-NT tox	DT40 TDP1 CPT
COc1ccc(N2C3=C(C(=O)CC(C)(C)C3)C(c3ccccc3OC)C3=C2CC(C)(C)CC3=O)cc1	-	16µM	-	-	-	?
CCOC(=O)c1cccc(Nc2ncnc3ccccc23)c1	-	13µM	-	-[9.24 µM]	-	?
COc1cc(/C=C/C(=O)c2ccc(NS(=O)(=O)c3ccc(C)cc3)cc2)ccc1OC(F)F	-	18.4µM	-	?	?	?
COc1ccccc1N1CCN(c2nc(CNC(=O)c3sc(C)nc3C)nc3ccccc23)CC1	.	5.2µM	.	.	.	6.5µM
Cc1cc(F)ccc1NC(=O)CCS(=O)(=O)c1cc2c(cc1C)NC(=O)CO2	-	.	-	.	.	.
COc1ccc(/C=N\NC(=O)c2ccccc2Br)cc1COc1ccccc1	-	?	?	?	?	?
COc1cccc(CNC(=O)c2cc3c(cc2Cl)N2CCCCCC2=NS3(=O)=O)c1	-	-	-	-	-	-
CCOc1c(Br)cc(/C=C(\C#N)C(=O)NC2CC2)cc1OC	-	?	-	?	23µM	?
Cc1ccc(C(=O)NNC(=S)NCC2CCCO2)cc1[N+](=O)[O-] (stereo not drawn)	-	?	-	-	-	?
CC(CCc1ccccc1)NC(=O)C(=O)Nc1ccccc1 (stereo not drawn)	-	-	-	-	-	-
S=C(Nc1cccc(Cl)c1)Nc1ccccc1Oc1ccccc1	-	20.6µM	?	?	?	?
C=CCn1c(=O)c2c3c(sc2n2c(Nc4ccc(OC)cc4)nnc12)CCCC3	-	8.2µM	?	-	-	9.2µM
Cc1oc(-c2ccc(Cl)cc2)nc1CN1CCCC(C(=O)NCc2ccco2)C1 (stereo not drawn)	-	23µM	-	-	-	?
O=C(Cn1cnc([N+](=O)[O-])n1)c1ccc(O)c(O)c1	-	-	-	-	-	-
Cc1ccc(NC(=O)C2C3/C=C\CCCCC32)cc1C (stereo not drawn)	-	-	-	-	-	-
Cc1ccccc1Nc1c(-c2cccnc2)nc2ccccn12	-	?	-	-	-	21µM
COc1ccc(OC)c(S(=O)(=O)Nc2cc3c(cc2N2CCCC2)n(C)c(=O)c(=O)n3C)c1	-	23µM	-	-	-	21µM
Cn1cnc(S(=O)(=O)N2CCN(c3cccc(Cl)c3)CC2)c1	-	-	-	-	-	-
CC(C)Nc1ccc(-c2nc(-c3ccccn3)no2)cc1[N+](=O)[O-]	-	-	-	.	.	-
C[C@H](NC(=O)OC(C)(C)C)[C@@H](O)c1ccco1	-	-	-	.	.	-
COc1ccc(S(=O)(=O)NCCc2ccc(F)cc2)cc1	-	-	-	-	-	-
OCC(O)C(O)C(O)C(O)C1NCCS1 (stereo not drawn)	-	-	-	?	-	-

Bioassay records (PubChem)
